ANO1 block: blocks the mouse calcium-activated chloride channel TMEM16A; Q8BHY3; HEK293 TMEM16A/YFP iodide influx fluorescence, ionomycin; normalized B-score (activity score, 25-100; higher = stronger inhibition) at 10 µM; 310,000 tested, 1.2% active;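 active = ratio plate-corrected score three or more library SD toward inhibition, starting fluorescence score within five deviations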;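 note: score derived from kinetic fluorescence span divided by baseline fluorescence per well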
TLR4 MyD88 comp: TLR4-MyD88 interaction inhibition in cells. AID 861. O00206+Q99836. 200,000 tested, 0.18% active. inhibition, % at 8.4 µM. HeLa CL3-4 TLR4/MyD88 BLA complementation, FRET ratio; in the data active = inhibition above about 25%;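 note: 0% = vehicle and 100% = reference inhibitor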
TLR9-MyD88 inh: TLR9-MyD88 interaction inhibition; CHO BLA complementation TLR9-MyD88, CCF4 FRET ratio; AID 504734; inhibition, % at 4.98 µM; 340,000 tested, 0.21% active;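 active = inhibition above the mean over all tested compounds plus 3 SD, cut at about 21% in these data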;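 note: 0% = DMSO only wells and 100% = clavulanate BLA inhibitor control wells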
TMEM16A act: activates or potentiates the mouse TMEM16A chloride channel | HEK293 TMEM16A/YFP-H148Q/I152L, iodide quench fluorescence; stronger effect = lower value | B-score at 10 µM | 340,000 tested, 0.3% active | AID 623877;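 active = fluorescence-ratio B-score plate-corrected deviation score at least 3 library SD below zero, with starting fluorescence score within 5 deviations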;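 note: channel opened by trigger with iodide after compound preincubation; score built on the fluorescence ratio of max minus min over baseline; more negative score means more quench and so TMEM16A activation or potentiation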
GRK2 aptamer HTS: inhibitors of human GRK2 displacing RNA aptamer. P25098. bead flow cytometry, FAM-aptamer displacement from GRK2. inhibition of aptamer binding, % at 10 µM. 330,000 tested, 0.59% active. AID 488847;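 active = inhibition of aptamer binding above 40%, roughly 3 SD of noise, on plates passing a quality check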;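 note: median bead fluorescence of bound FAM aptamer so fluorescent compounds give negative values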
Target sequence (P25098 whole entry, looked up): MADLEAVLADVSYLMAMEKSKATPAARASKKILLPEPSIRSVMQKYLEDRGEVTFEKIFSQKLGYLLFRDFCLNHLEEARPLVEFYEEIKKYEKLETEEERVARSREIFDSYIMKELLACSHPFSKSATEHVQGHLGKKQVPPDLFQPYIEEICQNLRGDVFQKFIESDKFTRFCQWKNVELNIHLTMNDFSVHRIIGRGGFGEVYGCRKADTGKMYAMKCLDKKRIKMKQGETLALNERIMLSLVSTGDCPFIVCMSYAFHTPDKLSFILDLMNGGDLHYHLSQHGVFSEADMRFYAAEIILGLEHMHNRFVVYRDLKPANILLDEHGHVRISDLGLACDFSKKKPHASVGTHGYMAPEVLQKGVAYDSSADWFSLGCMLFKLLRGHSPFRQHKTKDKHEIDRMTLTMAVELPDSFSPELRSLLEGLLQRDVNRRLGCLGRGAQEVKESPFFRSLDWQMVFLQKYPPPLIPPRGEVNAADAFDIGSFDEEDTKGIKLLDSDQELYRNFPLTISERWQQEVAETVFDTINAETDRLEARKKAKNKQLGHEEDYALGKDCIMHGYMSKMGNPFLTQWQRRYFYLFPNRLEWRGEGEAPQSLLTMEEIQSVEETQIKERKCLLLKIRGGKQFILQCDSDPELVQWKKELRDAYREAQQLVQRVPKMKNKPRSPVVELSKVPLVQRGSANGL
NOD2-RIPK2 inh: NOD2-RIPK2 protein interaction inhibition. inhibition, % at 4.98 µM. 360,000 tested, 0.38% active. CHO BLA complementation NOD2-RIPK2, CCF4 ratio; in the data active = inhibition above about 21%;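 note: 0% = vehicle only and 100% = reference blocker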
GRK2 inh confirm: confirmation of human GRK2 inhibitors displacing RNA aptamer; aptamer displacement, % at 10 µM; 2,000 tested, 4% active; bead-bound GRK2, FAM-aptamer displacement, flow cytometry; shares compounds with GRK2 aptamer HTS;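 active = aptamer displacement above 40%, near three times the noise of non-fluorescent compounds, on plates passing quality checks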;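 note: negative values mostly reflect intrinsic compound fluorescence rather than true enhancement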
FAM quench CP1: aptamer fluorescence quenching in GRK2 counter-screen | shares compounds with GRK2 aptamer HTS | Carboxyfluorescein RNA aptamer on beads, flow cytometry quenching; stronger effect = lower value | fluorescence response (% of DMSO), % at 10 µM | 2,000 tested, under 10 active | AID 504580;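 active = compounds that quench the bead-bound fluorescent RNA probe, cutting fluorescence to under half of the solvent control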;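 note: counterscreen run without GRK2 so only probe quenching by compound is measured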
GRK2 CP2: human GRK2 inhibition confirmation, cherry pick 2; shares compounds with GRK2 aptamer HTS; 360 tested, under 10 active; inhibition of aptamer binding, % at 10 µM; bead-bound GRK2, FAM-aptamer displacement, flow cytometry;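 active = inhibition of aptamer binding above 40%, about triple the noise seen with nonglowing compounds, on plates passing quality control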;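 note: negative values mostly come from compounds that fluoresce themselves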
FAM quench SP: aptamer fluorescence quenching in GRK2 counter-screen; shares compounds with GRK2 aptamer HTS; carboxyfluorescein RNA aptamer beads, flow cytometry quenching; stronger effect = lower value; fluorescence response vs DMSO, % at 10 µM; 360 tested, under 10 active;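 active = response vs DMSO under 50%, meaning signal dropped by over half, treated as fluorescence quencher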;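 note: labelled aptamer on streptavidin beads without GRK2 as a quench counter-screen; 100% = bead fluorescence of DMSO wells and lower means quenching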
An asterisk follows results filed as active; i = inactive; nt = not tested or not shown. A selection: hits, their analogues and other compounds. The true share with any hit is near 2.2%.

SMILES | ANO1 block | TLR4 MyD88 comp | TLR9-MyD88 inh | TMEM16A act | GRK2 aptamer HTS | NOD2-RIPK2 inh | GRK2 inh confirm | FAM quench CP1 | others
Cc1cc(N2O[C@]34C=C[C@]25C[C@@H](O)CC[C@]5(C)C3CC[C@]2(C)[C@@H]([C@H](C)/C=C/[C@H](C)C(C)C)CC[C@H]24)no1 (stereo partly specified) | nt | nt | -9.7 | nt | 2.0 | -2.6 | nt | nt
Clc1cccc(CN2CCSCC2)c1 | i | nt | -3.9 | i | 99.0* | 7.6 | 34.3 | 101.8
CN(CC(=O)Nc1cccc(F)c1)CC(=O)Nc1cc(S(=O)(=O)N2CCOCC2)ccc1Cl | nt | nt | 3.5 | i | 1.0 | 1.4 | nt | nt
CC1(C(=O)NCc2ccccc2)CN(S(C)(=O)=O)CC(=O)N1C1CC1 (stereo unspecified) | nt | nt | nt | nt | nt | -16.7 | nt | nt
CCOC(=O)c1cnn(-c2cc(C)cc(C)c2)c1N | i | 11.4 | 3.4 | i | 1.0 | -1.5 | nt | nt
COc1ccc(NC(=O)c2sc(=O)n(Cc3ccccc3C#N)c2C)cc1OC | nt | nt | nt | nt | nt | -8.7 | nt | nt
COC(=O)c1ccc(C(=O)N2CCCC(C)(C(=O)NS(=O)(=O)C3CC3)C2)cc1 (stereo unspecified) | nt | nt | nt | nt | nt | -11.3 | nt | nt
O=C(NN1CCOCC1)c1ccc(Br)s1 | i | 6.1 | 8.3 | i | 69.0* | 1.9 | 0.3 | 101.7
CCN(CC)CCCNC(=O)CNC(=O)c1nn(-c2ccc(OC)cc2OC)c(=O)c2ccccc12 | nt | nt | 4.8 | nt | nt | 1.5 | nt | nt
COc1ccc(NC(=O)c2ccccn2)cc1 | i | -6.0 | -3.3 | i | 0.0 | 3.5 | nt | nt
CC/C(=N\NC(=O)c1ccncc1)C12CC3CC(CC(C3)C1)C2 | i | -9.7 | 0.1 | i | 0.0 | 0.0 | nt | nt
NC(Cc1ccc(C(F)(F)F)cc1)c1csc(Nc2ccc(C(=O)NCc3ccco3)cn2)n1 (stereo unspecified) | nt | nt | nt | nt | nt | -10.3 | nt | nt
C/C=C(\C)C(=O)NCCN1C2=NC[C@@H](C)N2C[C@H]1Cc1ccc(O)cc1 | i | 3.7 | 1.6 | i | 68.0* | -10.8 | -3.2 | 98.9
CCCn1c(SCC(=O)Nc2cc(Cl)ccc2OC)nc(O)cc1=O | nt | nt | -12.9 | i | 0.0 | 1.9 | nt | nt
CCOC(=O)c1ccc2nc(NC(=O)C(C)C)sc2c1 | i | 2.8 | -3.6 | i | 62.0* | 2.9 | -0.8 | 97.4
O=C(Cc1ccccc1F)Nc1cc(S(=O)(=O)N2CCCC2)ccc1Cl | nt | nt | 3.8 | i | 2.0 | -7.7 | nt | nt
N#Cc1cccc(NC(=O)c2cc(C3CCCCN3C(=O)c3cccs3)on2)c1 (stereo unspecified) | nt | nt | nt | nt | nt | 3.5 | nt | nt
CCc1ccc(/C(C)=N/NC(=O)CNC(=O)/C=C/c2ccco2)cc1 | i | nt | -2.5 | i | 42.0* | -20.1 | 12.4 | 91.4
CCN(C(=O)CN1c2ccccc2CC1C)c1c(N)n(Cc2ccccc2)c(=O)[nH]c1=O (stereo unspecified) | i | -16.0 | -7.8 | i | 1.0 | -1.9 | 4.2 | 95.0
Cc1ccc(S(=O)(=O)N2CCN(CC(=O)NC(=O)NCc3ccccc3)CC2)cc1C | i | 4.7 | 5.4 | i | 4.0 | -12.2 | nt | nt
COc1ccccc1NC(=O)Cc1csc(NC(=S)Nc2ccccc2)n1 | i | -6.2 | -1.2 | i | 58.0* | -0.8 | 1.7 | 98.8
CN(Cc1ccccc1)C(=O)[C@@H]1CCCN1 | nt | nt | nt | nt | nt | -1.0 | nt | nt
CCc1nc2c(OCc3cccc(OC)c3)cccn2c1N(C)C(=O)c1ccccc1F | nt | nt | nt | nt | nt | 2.3 | nt | nt
O=C1/C(=C/c2ccccc2)CCc2ccc(Cl)nc21 | nt | nt | 3.4 | i | nt | 6.3 | nt | nt
CCOC(=O)COc1cc2c(C(=O)OCC)c(C)oc2cc1Br | i | -3.3 | -6.5 | i | 3.0 | -8.1 | nt | nt
SMILES | ANO1 block | TLR4 MyD88 comp | TLR9-MyD88 inh | TMEM16A act | GRK2 aptamer HTS | NOD2-RIPK2 inh | GRK2 inh confirm | FAM quench CP1 | others
C[C@@H](NC(=O)c1[nH]cnc1C(=O)Nc1cccc(Cl)c1)c1ccccc1 | nt | nt | 6.2 | i | 0.0 | 14.0 | -2.1 | 100.2
CN1C(=O)C(C)(C)c2cc(S(=O)(=O)N3CCCC(C(=O)NCc4ccccc4Cl)C3)ccc21 (stereo unspecified) | i | nt | 9.8 | i | 0.0 | -2.1 | 1.6 | 101.0
CN(C)N=Nc1ccc(S(N)(=O)=O)cc1 | i | -3.1 | -13.3 | i | 0.0 | 2.3 | nt | nt
COc1ccc2cc(C(N)=O)/c(=N\NC(=O)c3ccccc3)oc2c1 | i | nt | 2.0 | i | 0.0 | 5.1 | nt | nt
COc1ccc(NC(C)=[N+](C)CCNS(=O)(=O)c2ccc(Cl)cc2)cc1Cl | i | nt | -0.1 | i | 5.0 | 1.7 | nt | nt
COc1ccc(NC(=O)Cn2ncc(Cl)c(Cl)c2=O)cc1S(=O)(=O)N1CCOCC1 | i | 0.1 | -3.7 | i | 2.0 | -16.5 | nt | nt
CCN(CC(=O)Nc1c(F)cccc1F)C(=O)CNC(=O)c1ccc2ccccc2c1 | nt | nt | -6.5 | i | 0.0 | 9.6 | nt | nt
O=C(N/N=C/c1cccc(F)c1)c1c(O)c2ccccc2[nH]c1=O | i | -1.7 | 9.9 | i | 70.0* | 1.3 | 4.1 | 94.0
COC(=O)Cc1c(O)ccn(Cc2ccc3c(c2)OCO3)c1=O | i | -9.5 | 10.5 | i | 0.0 | -3.3 | nt | nt
COc1ccc(Cl)cc1NC(=S)NC(=O)c1ccco1 | nt | nt | -6.3 | i | 44.0* | 1.9 | nt | nt | GRK2 CP2=8.1;FAM quench SP=100.0
CC(=O)c1c(C)[nH]c(C(=O)OCCOc2ccccc2)c1C | i | 6.6 | 6.7 | i | 0.0 | 6.9 | nt | nt
Cc1cccc2c1NC(=O)C2(c1ccc(O)cc1)c1ccc(O)cc1 | i | -8.9 | 4.2 | i | 0.0 | -0.6 | nt | nt

Compound activity as filed in PubChem BioAssay.
